Results filed as inconclusive are left out. Unless noted, calls come from the whole dose curve; as a rule, active = well fitted curve in either direction with a large enough effect (not every such curve was filed as active); inconclusive = small, poorly fitted or top-dose-only effect, or another doubt; inactive = flat fitted curve, though single readings scatter.
Tests used:
[1] = AP1 Signaling Pathway (AID 357); settings: ME-180 AP-1-bla reporter, EGF-induced, beta-lactamase ratio, 5 h; at 17.2 µM (top of the series) unless noted;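 note: ME-180 reporter cells stimulated with EGF at its EC50 level; % is set by controls: 0 for no effect and ±100 for the full control effect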
Outline: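 Beta-lactamase reporter under AP-1 response element, ME-180 background. Stimulus: EC50 EGF. Compound exposure 5 h, 37 °C. Detection: CCF4, 2.5 h RT, 460/530 nm. Values: AC50 from titration.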

[2] = NFAT Signaling Pathway (AID 444); settings: Jurkat NFAT-bla M1, carbachol, beta-lactamase ratio, 5 h; at 17.2 µM (top of the series) unless noted;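 note: carbachol stimulus at about its EC50 of 1 µM final; % is set by controls: 0 for no effect and ±100 for the full control effect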
Outline: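 Jurkat cells carrying an NFAT-driven β-lactamase reporter and co-transfected muscarinic M1 receptor were treated with compound plus carbachol (1 uM final, an EC50 level) for 5 h at 37 °C. CCF4 loading followed for 1 h at RT; 460/530 nm ratio gave %activity.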

[3] = Stat Signaling Pathway (AID 446); settings: ME-180 (cervical carcinoma) SIE beta-lactamase reporter, IL-6 stimulated, 5 h; at 17.2 µM (top of the series) unless noted;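 note: ME-180 cervical cancer cells given 40 pM IL-6 alongside compound; SIE-controlled beta-lactamase reporter measured as 460/530 nm FRET emission ratio; % is set by controls: 0 for no effect and ±100 for the full control effect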
Outline: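 IL-6/STAT signaling read in ME-180 cells via an SIE beta-lactamase reporter. Stimulus was 40 pM IL-6 (its AC50) for 5 hrs, so both activation and inhibition register.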

[4] = target: Glucocorticoid receptor (Homo sapiens) (UniProt P04150); assay: GR-GFP Redistribution (AID 450;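 active = compounds whose dose series gives a full or clear partial fitted curve of increased nuclear translocation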; note: potency is the fitted concentration of half-maximal effect)
Glucocorticoid receptor (Homo sapiens), sequence (P04150 whole entry, looked up): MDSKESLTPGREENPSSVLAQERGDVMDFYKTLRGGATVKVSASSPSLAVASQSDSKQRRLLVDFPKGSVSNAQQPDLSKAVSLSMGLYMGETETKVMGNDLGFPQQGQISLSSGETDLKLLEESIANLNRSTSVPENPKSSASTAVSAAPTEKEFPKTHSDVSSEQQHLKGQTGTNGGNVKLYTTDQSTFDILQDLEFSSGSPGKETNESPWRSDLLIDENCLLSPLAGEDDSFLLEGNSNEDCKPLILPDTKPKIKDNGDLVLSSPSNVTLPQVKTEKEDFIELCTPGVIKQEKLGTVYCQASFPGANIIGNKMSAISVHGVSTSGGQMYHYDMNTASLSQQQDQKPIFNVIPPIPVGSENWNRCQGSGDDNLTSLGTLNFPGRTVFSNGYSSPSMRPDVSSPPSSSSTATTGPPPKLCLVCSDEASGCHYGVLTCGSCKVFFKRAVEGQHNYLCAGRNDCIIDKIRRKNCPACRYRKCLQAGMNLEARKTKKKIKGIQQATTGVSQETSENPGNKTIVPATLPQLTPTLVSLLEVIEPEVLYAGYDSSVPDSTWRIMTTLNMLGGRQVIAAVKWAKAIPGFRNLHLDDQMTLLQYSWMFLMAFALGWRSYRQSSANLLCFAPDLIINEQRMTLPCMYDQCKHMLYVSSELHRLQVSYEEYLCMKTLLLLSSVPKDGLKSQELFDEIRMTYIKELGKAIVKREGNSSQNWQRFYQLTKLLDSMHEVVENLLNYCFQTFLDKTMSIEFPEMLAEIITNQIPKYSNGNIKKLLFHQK

COc1ccc(OC)c(C2/C(=C(/O)c3cnn(-c4ccccc4)c3C)C(=O)C(=O)N2CCN(C)C)c1 (stereo not given)
inactive: activity change, negative = inhibition [1] 0.346% | activity change, negative = inhibition [2] 4.77% | activity, negative = inhibition [3] 3.03% | Potency [4] > 20.6 µM

Cc1ccc2[nH]c3c(N4CCOCC4)ncnc3c2c1
inactive: activity change, negative = inhibition [1] -7.05% | activity change, negative = inhibition [2] 18.4% | activity, negative = inhibition [3] -10.6% | Potency [4] > 20.6 µM

O=C(NCc1ccco1)c1cnn2c1NC(c1ccccc1)CC2C(F)(F)F (stereo not given)
inactive: activity change, negative = inhibition [1] -8.13% | activity change, negative = inhibition [2] -2.99% | activity, negative = inhibition [3] -6.74% | Potency [4] > 20.6 µM

Cc1nnc2n(-c3ccccc3)c(=O)c3c4c(sc3n12)CC(C)CC4 (stereo not given)
inactive: activity change, negative = inhibition [1] 3.4% | activity change, negative = inhibition [2] -3.87% | activity, negative = inhibition [3] -2.29% | Potency [4] > 20.6 µM

COc1ccccc1Nc1ncnc2c1cnn2-c1cccc(C)c1
inactive: activity change, negative = inhibition [1] -28.5% | activity change, negative = inhibition [2] -14.7% | activity, negative = inhibition [3] -6.58% | Potency [4] > 20.6 µM

CCOC(=O)c1[nH]c2ccccc2c1N=CN(CC)CC
inactive: activity change, negative = inhibition [1] 9.2% | activity change, negative = inhibition [2] -19.2% | activity, negative = inhibition [3] -2.38% | Potency [4] > 20.6 µM

COC(=O)CSc1nc(C)c(Oc2ccccc2)c(=O)[nH]1
inactive: activity change, negative = inhibition [1] 22.2% | activity change, negative = inhibition [2] 15.3% | activity, negative = inhibition [3] 7.32% | Potency [4] > 20.6 µM

Cc1cc(=O)oc(C)c1C(=O)NC1CC(C)(C)NC(C)(C)C1
inactive: activity change, negative = inhibition [1] -2.44% | activity change, negative = inhibition [2] -3.93% | activity, negative = inhibition [3] 0.837% | Potency [4] > 20.6 µM

COc1cc(C(=O)Nc2ccccn2)cc(OC)c1OC
inactive: activity change, negative = inhibition [1] 1.72% | activity change, negative = inhibition [2] 12% | activity, negative = inhibition [3] 25.9% | Potency [4] > 20.6 µM

CCN(CC)C(=O)CSC1=C(C#N)C(c2ccco2)C(C(=O)OCCOC)=C(C)N1 (stereo not given)
inactive: activity change, negative = inhibition [1] -10.6% | activity change, negative = inhibition [2] -0.498% | activity, negative = inhibition [3] 2.75% | Potency [4] > 20.6 µM

O=C(C1=C(O)C(=O)N(CCN2CCOCC2)C1c1cccnc1)c1cc2ccccc2o1 (stereo not given)
inactive: activity change, negative = inhibition [1] 8.94% | activity change, negative = inhibition [2] -4.55% | activity, negative = inhibition [3] 3.87% | Potency [4] > 20.6 µM

Brc1ccc(-c2cnnc(N3CCCC3)n2)cc1
inactive: activity change, negative = inhibition [1] -13.4% | activity change, negative = inhibition [2] 0.485% | activity, negative = inhibition [3] 6.79% | Potency [4] > 20.6 µM

c1ccc(OCc2nn3c(-c4ccco4)nnc3s2)cc1
inactive: activity change, negative = inhibition [1] 27.2% | activity change, negative = inhibition [2] 1.21% | activity, negative = inhibition [3] -4.83% | Potency [4] > 20.6 µM

O=C(COc1ccc(Cl)cc1)Nc1ccccc1CO
inactive: activity change, negative = inhibition [1] 6.8% | activity change, negative = inhibition [2] 6.35% | activity, negative = inhibition [3] 0.225% | Potency [4] > 20.6 µM

CN(C)CCCN1C(=O)C(O)=C(C(=O)c2cc3ccccc3o2)C1c1ccccc1 (stereo not given)
inactive: activity change, negative = inhibition [1] 8.55% | activity change, negative = inhibition [2] -4.4% | activity, negative = inhibition [3] 1.48% | Potency [4] > 20.6 µM

COc1cccc(-c2nnc3sc(-c4ccc(Cl)cc4)nn23)c1
inactive: activity change, negative = inhibition [1] 5.29% | activity change, negative = inhibition [2] -1.08% | activity, negative = inhibition [3] 11.1% | Potency [4] > 20.6 µM

CCCOc1cccc(C2/C(=C(/O)c3ccc(F)cc3)C(=O)C(=O)N2CCN(C)C)c1 (stereo not given)
inactive: activity change, negative = inhibition [1] 3.27% | activity change, negative = inhibition [2] 2.49% | activity, negative = inhibition [3] -0.187% | Potency [4] > 20.6 µM

CC1CN(c2oc(-c3ccccc3Cl)nc2C#N)CC(C)O1 (stereo not given)
inactive: activity change, negative = inhibition [1] 6.37% | activity change, negative = inhibition [2] -6.23% | activity, negative = inhibition [3] 9.86% | Potency [4] > 20.6 µM

COc1ccc(OC)c(C2C(C(=O)c3sc(C)nc3C)=C(O)C(=O)N2CCN2CCOCC2)c1 (stereo not given)
inactive: activity change, negative = inhibition [1] 4.44% | activity change, negative = inhibition [2] 16.6% | activity, negative = inhibition [3] -1.07% | Potency [4] > 20.6 µM

CCOC(=O)c1c(N)sc(=S)c2c1CCC2
inactive: activity change, negative = inhibition [1] -21.1% | activity change, negative = inhibition [2] -6.19% | activity, negative = inhibition [3] -7.28% | Potency [4] > 20.6 µM

COc1ccc(N2CCN(c3nc4c(c(=O)[nH]c(=O)n4C)n3CCCc3ccccc3)CC2)cc1
inactive: activity change, negative = inhibition [1] 22% | activity change, negative = inhibition [2] -12.3% | activity, negative = inhibition [3] -11% | Potency [4] > 20.6 µM

COc1cccc(C2C(C#N)=C(N)Oc3cc(C)[nH]c(=O)c32)c1OC (stereo not given)
inactive: activity change, negative = inhibition [1] -18.5% | activity change, negative = inhibition [2] 0.0621% | activity, negative = inhibition [3] -3.84% | Potency [4] > 20.6 µM

CC1(C)Cc2ccccc2-c2c1c(=O)n(-c1ccccc1)c1nnnn21
inactive: activity change, negative = inhibition [1] -13.7% | activity change, negative = inhibition [2] -24.9% | activity, negative = inhibition [3] 2.44% | Potency [4] > 20.6 µM

CCOc1cccc(C2C(C#N)=C(N)Oc3cc(C)oc(=O)c32)c1OCC (stereo not given)
inactive: activity change, negative = inhibition [1] -17.6% | activity change, negative = inhibition [2] 9.73% | activity, negative = inhibition [3] -12.7% | Potency [4] > 20.6 µM

Clc1ccc(-n2ncc3c(NCCCn4ccnc4)ncnc32)cc1
inactive: activity change, negative = inhibition [1] -4.22% | activity change, negative = inhibition [2] -6.43% | activity, negative = inhibition [3] -0.823% | Potency [4] > 20.6 µM

From PubChem BioAssay (NCATS)
